This is one part of a sample in which hits are shown more often than they occur.
NSD2 inh – inhibitors of human NSD2, primary screen, biochemical, plate reader, single point; Histone-lysine N-methyltransferase NSD2 (Homo sapiens), O96028; NSD2-SET H3K36me1 DELFIA fluorescence; inhibition, % at 12.5 µM; 44,000 compounds, 0.07% hits; AID 624260, 2012; in the data active = inhibition above about 54%, passing the limit was not always enough;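 also: inhibitors reduce the monomethyl H3K36 fluorescence signal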
* marks the source's active call; other numbers are inactive results.

SMILES | NSD2 inh
COC(=O)C1=CO[C@@H](O[C@@H]2O[C@H](CO)[C@@H](O)[C@H](O)[C@H]2O)[C@@H]2[C@@H](C)[C@@H](O)[C@@H](OC(=O)/C=C/c3ccc(O)c(O)c3)[C@H]12 | 4
COC(=O)c1c(C)cc2c(c(C)c1=O)OC1(C2)C(C)CCC2C(C)(C)OC(=O)C=CC21C (stereo not given) | -8
COc1cc(OC)c(-c2c(OC)cc(OC)cc2OC)c(OC)c1 | 2
CCN(CC)CCOc1ccc(/C(=C(\Cl)c2ccccc2)c2ccccc2)cc1 | 2
COC(=O)C1=CO[C@@H](O[C@@H]2O[C@H](CO)[C@@H](O)[C@H](O)[C@H]2O)[C@H]2[C@@H]1C=CC21C=C([C@H](C)OC(=O)/C=C/c2ccc(O)cc2)C(=O)O1 (stereo not given in full) | 76*
NC(=O)COc1ccc(NC(=O)c2cccnc2)cc1 | -2
C/C=C/[C@H](CC(=O)N1Cc2ccccc2C[C@H]1CO)[Si](C)(C)c1ccc(OC)cc1 | 5
O=C(N/N=C/c1ccc(B(O)O)cc1)c1ccccc1O | -1
O=C(CCCCCCC(=O)N/N=C/c1ccc(OCCO)cc1)NO | 6
O=C(O)c1c(O)cc(OC2OC(CO)C(O)C(O)C2O)cc1/C=C/c1ccccc1 (stereo not given) | 76*
CCc1ccc(N2C(=S)N(C(=O)c3cccs3)C3CC2(C)Oc2ccccc23)cc1 (stereo not given) | 10
CCCC[C@@H](O)c1cc(OC)cc(=O)o1 | 3
COc1c(O[C@@H]2O[C@H](CO[C@H]3OC[C@](O)(CO)[C@H]3O)[C@@H](O)[C@H](O)[C@H]2O)cc2occ(-c3ccc(O)cc3)c(=O)c2c1O | 5
Cc1ccc(S(=O)(=O)N[C@H](C(=O)NCCn2cc(C(=O)NO)nn2)C(C)C)cc1 | 6
CC(C)(C)OC(=O)Nc1cccc(/C=N/NC(=O)CCCCC(=O)NO)c1 | 2
O=C(CCCCC(=O)N/N=C/c1ccccc1Br)NO | 1
COc1ccc(C2Oc3c(OC)cc(CCCO)cc3C2CO)cc1OC1OC(CO)C(O)C(O)C1O (stereo not given) | 11
CCOc1cccc(/C=N/NC(=O)CCCCC(=O)NO)c1OCC | -3
COc1ccc2ccc(=O)oc2c1CC(O)C(C)(C)OC (stereo not given) | -1
COC(=O)C1=CO[C@@H](O[C@@H]2O[C@H](CO)[C@@H](O)[C@H](O)[C@H]2O)[C@H]2[C@@H]1C=CC21C=C([C@H](C)O)C(=O)O1 (stereo not given in full) | 1
Cc1cc(-c2ccc(N=Nc3cc(S(=O)(=O)O)c4ccccc4c3N)c(C)c2)ccc1N=Nc1cc(S(=O)(=O)O)c2ccccc2c1N | 92*
Cc1sc2nc(-c3ccccc3O)[nH]c(=O)c2c1C | 7
Cc1ccc(OCC(O)CNc2ccc(Br)c(C(F)(F)F)c2)cc1C (stereo not given) | -6
C[C@@H]1O[C@@H](O[C@@H]2[C@@H](O)[C@H](OC(=O)[C@]34CCC(C)(C)CC3C3=CCC5[C@@]6(C)CC[C@H](OC7OC(CO)C(OC8OCC(O)C(O)C8O)C(O)C7O)C(C)(C)C6CC[C@@]5(C)[C@]3(C)CC4O)O[C@H]2CO)[C@H](O)[C@H](O)[C@H]1O[C@H]1OC[C@](O)(CO)[C@H]1O (stereo not given in full) | -3
O=C(O)CCCC[C@@H]1SC[C@@H]2NC(=O)N[C@@H]21 | 105*
SMILES | NSD2 inh
O=C(CSc1oc(-c2ccccc2)nc1S(=O)(=O)c1ccccc1)Nc1ccc(F)cc1 | -1
COC(=O)c1c(C)nc(C)c(C(=O)OC)c1-c1csc(S(=O)(=O)N2CCSCC2)c1 | 2
COc1cc(C2Oc3c(OC)cc(CCCO)cc3C2CO)ccc1O[C@H]1O[C@H](C)[C@@H](O)[C@H](O)[C@@H]1O (stereo not given in full) | 59*
Clc1nc(NC2CCCCC2)c2cc(Br)ccc2n1 | 4
COc1ccc(-c2csc(N3N=C(C)C(C(c4ccc(Cl)cc4)C(C#N)C(N)=O)C3=O)n2)cc1 (stereo not given) | -8
COC(=O)CCCCCCC(=O)N/N=C/c1cc(O)ccc1[N+](=O)[O-] | -5
O=C(/C=C/c1ccccc1)O[C@@H]1O[C@H](CO)[C@@H](O)[C@H](O)[C@H]1O | 0
C[C@@H]1O[C@@H](O[C@@H]2[C@@H](O)[C@H](O[C@@H]3[C@@H](O)[C@@H](O)[C@H](O[C@H]4[C@H](OC(=O)[C@]56CCC(C)(C)C[C@H]5C5=CCC7[C@@]8(C)C[C@H](O)[C@H](O[C@@H]9O[C@H](C(=O)O)[C@@H](O)[C@H](O)[C@H]9O)[C@@](C)(CO)C8[C@H](O)C[C@@]7(C)[C@]5(C)C[C@H]6O)O[C@@H](CO)[C@@H]4O)O[C@H]3C)OC[C@H]2O)[C@H](O)[C@H](O)[C@H]1O (stereo not given in full) | 74*
O=C(N1CCOCC1)[C@@]1(Cc2ccccc2)COC(c2ccc(OCCCO)cc2)=N1 | -5
C#CCN(O[C@@H](/C=C/[C@@H](O)Cc1ccccc1)C1CC1)[C@@H](Cc1ccc(N=[N+]=[N-])cc1)C(=O)OC | 5
NNC(=O)c1ccccc1O | -4
CCCCc1c(-c2ccc(O)cc2)[nH]c2nccnc12 | -5
COc1cc([C@@H]2C3C=C([C@H]4Oc5cc(O)cc(O)c5C(=O)[C@@H]4O)[C@H]4[C@@H]2COC4(O)C3=O)ccc1O | 2
O=C(N/N=C/c1cc(I)cc(I)c1O)c1ccccn1 | 10
CC(CC[C@]1(C)C2CCC=C(CO)[C@]2(C)CC[C@H]1C)CC(=O)O (stereo not given in full) | -1
O=C(CCCCCC(=O)Nc1ccccc1O)N/N=C/c1ccc([N+](=O)[O-])c(O)c1 | 7
CC1=CC(=O)CC2C1(C)CCC(C)C2(C)CCC(C)CC(=O)O (stereo not given) | 8
C=C1C(=O)O[C@H]2C[C@H](C)[C@@H]3CC(=O)C(C)=C3C[C@H]12 | -10
O=C(Cn1c2ccccc2n2ncnc12)c1ccc(-c2ccccc2)cc1 | 2
O=C(CCc1ccc(O)cc1)c1ccc(O[C@@H]2O[C@H](CO)[C@H](O)[C@H](O)[C@H]2O)cc1O | 15
CC/C(=C(/c1ccccc1)c1ccc(OCCN(C)C)cc1)c1ccccc1 | 58*
O=C(NO)c1ccc(C(=O)N/N=C/c2ccc(O)c(O)c2O)cc1 | 61*
CN(C)CCOC(=O)COc1ccc(Cl)cc1 | 4
COc1cc(Cl)c(/C=N\NC(=O)CCCCC(=O)NO)c(Cl)c1OC | 0
[N-]=[N+]=NC[C@@H](Cc1ccccc1)NC(=O)Nc1ccccc1 | 2
Cc1ccc(NCc2ccc(C(=O)Nc3ccccc3[N+](=O)[O-])cc2)cc1C | -7
O=C(CCCCC(=O)N/N=C/c1cc2c(cc1Br)OCO2)NO | 3

Screening results from PubChem BioAssay.
